One test concerns the target IKBKAP. Kind of test: pooled miR-30 sensor sort-seq; sequence = guide strand. Conditions: shRNA.
With TTGAATATCCCTGAACTCCAGG, the sensor-assay potency score (higher = more potent) is -0.562.
Still for that read-out and setting: to TTGTCTATAGTAAACCGCTGAT belongs -0.619; to TTGCAGTAGAATTGGGACCTAG, -0.443.
On the same count and under the same terms, to TATTTGTCTATAGTAAACCGCT belongs -0.467; to TTCTGAACCAATGAGCACCGTC, -0.483.
As to TATAACTTCAGAGCTTCGTTAT, the sensor-assay potency score (higher = more potent) was -0.855.
On the same count and under the same terms, next, TTTGTCTATAGTAAACCGCTGA: -0.157; TAATTCATTAACATCTACCAGA: -0.538; TCTTCGTGACATCTTCTTCTTT: -0.422.
As to TAGCATCGCAGACAAGGTCTAT, the sensor-assay potency score (higher = more potent) was -0.408.
Still for that read-out and setting: next, TTCTATAATATCCAGTCTGTTA: -1.24.

In another test the target is IKBKB. The description is as above. Conditions: shRNA.
Consider TTCGCTAACAACAATGTCCACC, for which the sensor-assay potency score (higher = more potent) was -0.709.
On the same count and under the same terms, next, TAAGTCCACAATGTCGGTCTGC: -0.424.
Sequence TTGAAAACTTCACCGTTCCATT showed a sensor-assay potency score (higher = more potent) of -0.697.
As for TCTTCTTCCGTCTGTAACCAGC, the sensor-assay potency score (higher = more potent) was -1.13.
The same measure, in the same setting: next, TTTCCTGATTGTGCCATCGGAT: -0.945; TTTTGTGTATTAACCTCTGTTC: -0.501; TTGCTTGCTCCTCTAGGTCGTC: -0.796.
Still for that read-out and setting: next, TTTGAATTGGACACTGTCCAGT: -0.0592.
On the same count and under the same terms, next, TAAGTTTAAGATGTCATCCAGG: -0.453.
In the case of TTGCTCCTCTAGGTCGTCCAGC, the sensor-assay potency score (higher = more potent) is -1.32.
On the same count and under the same terms, to TAGTCTCCTGTACAGCTCCCTT belongs -1.81; to TTGCTCGCTGTACTTCTCCAGG, -0.598.

Another test concerns the target IKBKG. Described as above. Conditions: shRNA.
Sequence TGTGGTTGTCGTATTCTTGGAA yielded a sensor-assay potency score (higher = more potent) of 0.455.
As for TTTGAGATCTTCCAGCTGCATT, the sensor-assay potency score (higher = more potent) was -1.36.
The same measure, in the same setting: next, TTATCGATCACCTCCTGTTTGG: -0.717; TCACAATCTTGTGCTGCTCGGC: -0.555.
Still for that read-out and setting: next, TTGGAAATGCAGAAGCTCCTCG: 0.49.
On the same count and under the same terms, next, TTTGCTGTACTCCCTCTGCAGC: -0.913; TTCAGTTTGCTGTACTCCCTCT: -0.286.
As to TTGCACATGAGGAACTCCTTCT, the sensor-assay potency score (higher = more potent) stood at 0.171.
On the same count and under the same terms, to TACGTCCTGATCTGCTGCCGGG belongs -1.55; to TCGTATTCTTGGAAGAGCTGGT, 0.277; to TTAGTGGCAGCCTCCAAGCGAC, -1.14.
Sequence TTCCTCATGTCCTCGATCCTGG yielded a sensor-assay potency score (higher = more potent) of -0.0606.

A further test addresses IL10. The test is described as above. The following applies: shRNA.
TTAACAACAAGTTGTCCAGCTG: the sensor-assay potency score (higher = more potent) is -0.0308.
Still for that read-out and setting: next, TTTCACAGGGAAGAAATCGATG: -0.836; TGAAAGAAAGTCTTCACTCTGC: 0.368; TTTAACAACAAGTTGTCCAGCT: 0.786.
Same read-out and setting: to TTGCTCTTGTTTTCACAGGGAA belongs -0.544.

The values above are taken from the OligoGym collection.
Further: reference of the scale not given here.
